Results taken from PubChem BioAssay (NCATS).
Where “and” joins values, the source holds several entries; their conditions need not be identical. Identical values can stand only once. Results filed as inconclusive are left out. Calls of active or inactive are those of the source. Unless noted, the call rests on the fitted dose curve.

What was measured:
[1] = biological target: Bile acid receptor (Homo sapiens) (UniProt Q96RI1); experiment: qHTS assay for small molecule antagonists of farnesoid X receptor signaling (AID 588526); details: HEK293T FXR-UAS-bla, beta-lactamase ratio, antagonist mode; series mostly up to 76.7 µM; further: potency means the concentration at half of the fitted maximal effect
Bile acid receptor (Homo sapiens), sequence (Q96RI1 whole entry, looked up): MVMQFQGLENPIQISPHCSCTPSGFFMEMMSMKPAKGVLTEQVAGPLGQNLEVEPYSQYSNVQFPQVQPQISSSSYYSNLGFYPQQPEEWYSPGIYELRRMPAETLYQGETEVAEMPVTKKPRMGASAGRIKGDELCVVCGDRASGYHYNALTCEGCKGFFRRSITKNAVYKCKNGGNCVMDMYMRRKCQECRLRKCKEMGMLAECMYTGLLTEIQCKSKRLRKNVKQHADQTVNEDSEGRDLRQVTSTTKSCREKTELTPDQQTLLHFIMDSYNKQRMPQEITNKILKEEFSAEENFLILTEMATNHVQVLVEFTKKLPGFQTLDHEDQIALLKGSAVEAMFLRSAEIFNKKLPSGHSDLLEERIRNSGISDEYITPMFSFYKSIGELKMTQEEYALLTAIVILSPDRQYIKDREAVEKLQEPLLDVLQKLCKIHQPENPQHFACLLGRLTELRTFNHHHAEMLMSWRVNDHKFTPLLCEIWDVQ
In short: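 Concentration-response titrations were fitted to the Hill equation for half-maximal inhibition and maximal response, with data normalised to 50 uM chenodeoxycholic acid and DMSO control wells. Cells: FXR-UAS-bla HEK293T, dialyzed FBS.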

[2] = biological target: Glucocorticoid receptor (Homo sapiens) (UniProt P04150); experiment: qHTS assay for small molecule agonists of glucocorticoid receptor signaling (AID 588532; active means well fitted curve in the direction sought with a large enough effect in the signal ratio, with a control signal flat; the % refers to the signal ratio;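 further: 100% = dexamethasone at 0.1 µM and 0% = DMSO only wells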); details: HeLa MMTV-bla, beta-lactamase ratio, agonist, 18 h; stronger effect = higher value; percent of dexamethasone control, DMSO zero
Glucocorticoid receptor (Homo sapiens), sequence (P04150 whole entry, looked up): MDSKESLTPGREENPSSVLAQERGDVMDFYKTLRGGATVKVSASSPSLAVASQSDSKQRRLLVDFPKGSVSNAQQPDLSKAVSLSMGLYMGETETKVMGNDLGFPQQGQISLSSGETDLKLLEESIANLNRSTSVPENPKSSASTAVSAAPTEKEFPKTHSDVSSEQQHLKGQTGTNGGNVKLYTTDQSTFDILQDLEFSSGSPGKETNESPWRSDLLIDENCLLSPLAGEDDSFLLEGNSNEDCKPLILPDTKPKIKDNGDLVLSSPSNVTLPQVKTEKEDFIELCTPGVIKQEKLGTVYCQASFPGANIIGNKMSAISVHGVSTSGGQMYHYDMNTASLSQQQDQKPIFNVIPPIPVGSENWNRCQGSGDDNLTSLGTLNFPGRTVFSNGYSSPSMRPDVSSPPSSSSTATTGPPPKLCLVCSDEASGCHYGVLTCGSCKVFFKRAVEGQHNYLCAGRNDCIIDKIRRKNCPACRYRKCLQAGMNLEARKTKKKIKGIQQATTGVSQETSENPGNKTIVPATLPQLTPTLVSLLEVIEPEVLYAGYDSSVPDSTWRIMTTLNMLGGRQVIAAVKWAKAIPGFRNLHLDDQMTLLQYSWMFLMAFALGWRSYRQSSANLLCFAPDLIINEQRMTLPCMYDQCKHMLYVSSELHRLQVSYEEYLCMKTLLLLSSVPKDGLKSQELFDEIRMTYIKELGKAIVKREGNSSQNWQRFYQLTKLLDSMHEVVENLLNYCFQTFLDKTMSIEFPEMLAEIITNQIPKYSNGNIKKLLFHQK
In short: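 Titration series, up to 92 uM, applied to GRE-bla HeLa cells for 18 h at 37 C. Detection by CCF4 FRET substrate after 2 h at RT.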

[3] = biological target: Glucocorticoid receptor (Homo sapiens) (UniProt P04150); experiment: qHTS assay for small molecule antagonists of glucocorticoid receptor signaling (AID 588533; active means well fitted inhibition curve with a large enough effect in the signal ratio, with a control signal flat, not every such curve was filed as active; the % refers to the signal ratio;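 further: cells stimulated with 2 nM dexamethasone as agonist; on the % scale 0 is the no-effect control and ±100 the full control effect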); details: HeLa MMTV-bla, GRE beta-lactamase ratio, antagonist mode, 18 h; series mostly up to 76.8 µM
In short: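 Antagonist-mode qHTS: compound titrations added to GRE-bla HeLa cells, then dexamethasone 2 nM final; 18 h, 37 C. CCF4 FRET fluorescence normalized to dexamethasone and DMSO; IC50 from Hill fit.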

[4] = qHTS assay for small molecule antagonists of peroxisome proliferator-activated receptor delta signaling (AID 588535; active means well fitted inhibition curve with a large enough effect in the signal ratio, with a control signal flat, not every such curve was filed as active; the % refers to the signal ratio;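 on max response: cells co-treated with a PPAR-delta agonist as stimulator during compound exposure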); details: HEK293T PPARd-UAS-bla, beta-lactamase FRET ratio, 18 h; 460 nm channel
In short: (§1)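 Reporter: UAS-bla under PPAR-delta response element, HEK293T host. Medium: 2% charcoal/dextran FBS. Dosing: titration, 18 hrs, 37 C. Detection: CCF4, 2 hrs RT, 405 ex/460 and 530 em.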

[5] = biological target: Peroxisome proliferator-activated receptor delta (Homo sapiens) (UniProt Q03181); experiment: as above; details: HEK293T PPARd-UAS-bla, beta-lactamase FRET ratio, 18 h; series mostly up to 76.7 µM
Peroxisome proliferator-activated receptor delta (Homo sapiens), sequence (Q03181 whole entry, looked up): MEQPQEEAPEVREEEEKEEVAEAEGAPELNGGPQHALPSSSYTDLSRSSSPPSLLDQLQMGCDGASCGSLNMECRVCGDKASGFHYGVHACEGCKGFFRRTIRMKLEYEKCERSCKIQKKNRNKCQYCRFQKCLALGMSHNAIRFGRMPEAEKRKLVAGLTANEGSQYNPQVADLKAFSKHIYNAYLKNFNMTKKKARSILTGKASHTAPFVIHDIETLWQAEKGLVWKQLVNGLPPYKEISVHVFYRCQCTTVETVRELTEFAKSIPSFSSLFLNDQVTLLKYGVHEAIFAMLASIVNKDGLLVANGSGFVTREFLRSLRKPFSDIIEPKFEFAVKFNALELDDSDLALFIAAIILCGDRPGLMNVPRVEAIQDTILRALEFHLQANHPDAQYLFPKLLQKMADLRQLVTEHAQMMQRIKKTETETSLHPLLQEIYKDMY
In short: as §1

[6] = biological target: Peroxisome proliferator-activated receptor gamma (Homo sapiens) (UniProt P37231); experiment: qHTS assay for small molecule agonists of peroxisome proliferator-activated receptor gamma signaling (AID 588536; active means well fitted curve in the direction sought with a large enough effect in the signal ratio, with a control signal flat, not every such curve was filed as active; the % refers to the signal ratio;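 further: 0% = DMSO basal wells and 100% = rosiglitazone at 2 µM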); details: HEK293 PPARg-UAS-bla, beta-lactamase ratio, 16 h, percent of rosiglitazone response, DMSO as zero; series mostly up to 76.7 µM
Peroxisome proliferator-activated receptor gamma (Homo sapiens), sequence (P37231 whole entry, looked up): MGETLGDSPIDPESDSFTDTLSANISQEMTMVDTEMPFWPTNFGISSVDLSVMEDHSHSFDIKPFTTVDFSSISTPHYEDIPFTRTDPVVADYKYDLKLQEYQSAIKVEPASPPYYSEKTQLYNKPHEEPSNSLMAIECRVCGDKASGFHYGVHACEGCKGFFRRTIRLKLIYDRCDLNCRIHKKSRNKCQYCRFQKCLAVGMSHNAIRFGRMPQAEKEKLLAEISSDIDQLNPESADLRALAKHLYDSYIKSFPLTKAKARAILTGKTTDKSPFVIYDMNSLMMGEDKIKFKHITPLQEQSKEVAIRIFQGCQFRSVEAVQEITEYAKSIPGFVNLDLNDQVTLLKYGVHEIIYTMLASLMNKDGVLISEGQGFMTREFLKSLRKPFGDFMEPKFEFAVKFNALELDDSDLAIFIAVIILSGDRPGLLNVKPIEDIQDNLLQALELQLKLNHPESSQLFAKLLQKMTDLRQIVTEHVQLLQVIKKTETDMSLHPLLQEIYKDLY
In short: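 GeneBLAzer PPAR-gamma-UAS-bla HEK293 cells in 1% charcoal/dextran-treated FBS medium were treated 16 h at 37 C with compounds. Beta-lactamase activity was read by CCF4 ratio (460/530 nm). Response was normalized to 2 uM rosiglitazone (100%) and DMSO, then Hill-fitted for EC50 and efficacy.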

[7] = biological target: Estrogen receptor (Homo sapiens) (UniProt P03372); experiment: qHTS assay for small molecule antagonists of estrogen receptor alpha signaling (AID 588513; active means well fitted curve in the direction sought with a large enough effect in the signal ratio, with a control signal flat, not every such curve was filed as active; the % refers to the signal ratio; further: on the % scale 0 is the no-effect control and ±100 the full control effect); details: ER-alpha-UAS-bla HEK293, beta-lactamase ratio, antagonist mode; series mostly up to 76.9 µM
Estrogen receptor (Homo sapiens), sequence (P03372 whole entry, looked up): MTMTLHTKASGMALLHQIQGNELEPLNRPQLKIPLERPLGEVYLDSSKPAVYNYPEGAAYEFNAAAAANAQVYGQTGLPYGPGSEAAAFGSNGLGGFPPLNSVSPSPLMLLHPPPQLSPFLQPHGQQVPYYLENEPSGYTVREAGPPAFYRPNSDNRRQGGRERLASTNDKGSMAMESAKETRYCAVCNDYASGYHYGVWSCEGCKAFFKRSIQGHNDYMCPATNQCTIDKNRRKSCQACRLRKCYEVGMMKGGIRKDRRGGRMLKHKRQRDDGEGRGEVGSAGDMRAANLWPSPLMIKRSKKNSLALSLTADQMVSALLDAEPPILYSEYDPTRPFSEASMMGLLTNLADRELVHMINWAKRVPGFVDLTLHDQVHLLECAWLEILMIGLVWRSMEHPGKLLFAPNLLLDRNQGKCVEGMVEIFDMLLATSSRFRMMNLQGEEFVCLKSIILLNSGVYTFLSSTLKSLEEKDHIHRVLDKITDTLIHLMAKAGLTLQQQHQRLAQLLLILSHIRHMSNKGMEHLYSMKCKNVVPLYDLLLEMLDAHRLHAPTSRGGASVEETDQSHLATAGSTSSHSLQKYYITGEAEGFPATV
In short: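 ER-alpha-UAS-bla GripTite HEK 293 cells in 2% charcoal/dextran-treated FBS medium; compounds titrated (1:2, duplicate), then stimulated with 0.5 nM 17-beta-estradiol for 18 h at 37C. CCF4 beta-lactamase fluorescence; Hill-fit IC50 and efficacy.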

[8] = biological target: Estrogen receptor (Homo sapiens) (UniProt P03372); experiment: qHTS assay for small molecule agonists of estrogen receptor alpha signaling (AID 588514); details: ER-alpha-UAS-bla HEK293, beta-lactamase ratio, 18 h; series mostly up to 76.8 µM;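 further: 0% = vehicle only and 100% = reference agonist; nearly all actives have a fitted effect of over 70% in size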
In short: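 Cells were plated at 5000/well, incubated 4 hrs at 37 C, dosed with compound titration series, incubated 18 hrs at 37 C, loaded with CCF4 dye for 2 hrs at RT, then fluorescence was read.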

[9] = biological target: Androgen receptor (Homo sapiens) (UniProt P10275); experiment: qHTS assay for small molecule agonists of androgen receptor signaling (AID 588515; active means well fitted curve in the direction sought with a large enough effect in the signal ratio, with a control signal flat; the % refers to the signal ratio; further: on the % scale 0 is the no-effect control and ±100 the full control effect); details: AR-UAS-bla HEK293, beta-lactamase ratio, agonist 16 h; stronger effect = higher value
Androgen receptor (Homo sapiens), sequence (P10275 whole entry, looked up): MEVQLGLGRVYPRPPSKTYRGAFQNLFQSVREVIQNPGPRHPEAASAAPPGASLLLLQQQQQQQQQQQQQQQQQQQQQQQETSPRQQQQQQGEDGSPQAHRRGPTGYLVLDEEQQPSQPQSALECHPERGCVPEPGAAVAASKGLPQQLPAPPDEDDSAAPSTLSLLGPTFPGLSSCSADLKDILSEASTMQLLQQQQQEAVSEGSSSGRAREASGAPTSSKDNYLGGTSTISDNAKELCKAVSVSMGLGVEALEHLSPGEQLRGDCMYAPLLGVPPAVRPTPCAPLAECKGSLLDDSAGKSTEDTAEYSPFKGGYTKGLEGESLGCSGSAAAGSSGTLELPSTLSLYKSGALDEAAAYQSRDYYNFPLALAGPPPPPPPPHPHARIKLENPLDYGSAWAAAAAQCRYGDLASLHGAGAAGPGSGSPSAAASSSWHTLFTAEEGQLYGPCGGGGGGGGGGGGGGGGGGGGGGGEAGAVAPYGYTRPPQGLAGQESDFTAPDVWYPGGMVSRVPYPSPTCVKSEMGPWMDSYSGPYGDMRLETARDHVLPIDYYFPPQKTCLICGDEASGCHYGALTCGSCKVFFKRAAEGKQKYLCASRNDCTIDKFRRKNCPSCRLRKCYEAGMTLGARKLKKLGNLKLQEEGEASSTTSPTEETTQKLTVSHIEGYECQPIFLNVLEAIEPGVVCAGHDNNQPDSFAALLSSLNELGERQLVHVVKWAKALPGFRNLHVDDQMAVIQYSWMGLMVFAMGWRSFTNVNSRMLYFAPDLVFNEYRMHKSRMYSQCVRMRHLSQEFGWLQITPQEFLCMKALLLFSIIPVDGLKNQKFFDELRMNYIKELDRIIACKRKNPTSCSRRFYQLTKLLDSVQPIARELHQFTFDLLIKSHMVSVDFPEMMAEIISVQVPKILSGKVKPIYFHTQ
In short: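 EC50 and efficacy came from Hill fits of titrations (up to 92 uM) normalized to 30 nM R1881 as 100% and DMSO as 0%. Compound exposure was 16 h at 37 C on AR-UAS-bla HEK293 cells, with a 405/460/530 nm CCF4 fluorescence read.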

[10] = biological target: Androgen receptor (Homo sapiens) (UniProt P10275); experiment: qHTS assay for small molecule antagonists of androgen receptor signaling (AID 588516; active means well fitted curve in the direction sought with a large enough effect in the signal ratio, with a control signal flat, not every such curve was filed as active; the % refers to the signal ratio; further: on the % scale 0 is the no-effect control and ±100 the full control effect); details: AR-UAS-bla HEK293, beta-lactamase ratio, antagonist mode, 16 h; series mostly up to 76.8 µM
In short: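 AR-UAS-bla GripTite HEK 293 cells (2000/well) treated with compound titrations plus 10 nM R1881 for 16 h at 37C. Beta-lactamase read by CCF4 FRET (460/530 nm); IC50 from Hill fits, normalized to R1881 and DMSO control wells.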

IC(I)I
inactive: Potency [1] | activation [2] 16.8% and -7.64% | outcome [3] | outcome [5] | outcome [6]
3.49% and 21.3%: max response [4]

O=C(O)CCC(=O)C(=O)O
inactive: outcome [7] | Potency [8] | activation [2] -1.14% | outcome [3] | outcome [6]

CC(C)=O
-10.3%: max response [4]
inactive: outcome [7] | Potency [8] | activation [9] 7.27% | outcome [10] | outcome [5] | outcome [6]

CC(C)(C)NC(=O)[C@@H]1C[C@@H]2CCCC[C@@H]2CN1C[C@@H](O)[C@H](Cc1ccccc1)NC(=O)[C@H](CC(N)=O)NC(=O)c1ccc2ccccc2n1
active: Potency [1] 44.7 µM

O=CCCCC=O
inactive: outcome [7] | Potency [8] | Potency [1] | activation [2] 5.8% | outcome [5]
37.6%: max response [4]

CCOc1ccc2c(c1)C(C)=CC(C)(C)N2
inactive: outcome [7] | Potency [8] | activation [9] 15.4% | outcome [10]

Nc1ccn([C@H]2CS[C@@H](CO)O2)c(=O)n1
inactive: activation [2] -2.07% | outcome [3] | outcome [5] | outcome [6]
-4.56%: max response [4]

CC1=C2[C@@H]([C@H](C)CC[C@H]2/C=C(\C)C(=O)O)[C@H](O)C1
inactive: outcome [7] | Potency [8] | Potency [1] | outcome [6]

CCCCC/C=C\C/C=C\CCCCCCCC(=O)O
inactive: outcome [7] | Potency [8] | Potency [1] | outcome [5]
53% and -23.8%: max response [4]
